Assay outcomes from PubChem BioAssay.
Rows were chosen to be rich in hits. Some 2.8% of all compounds tested hit in one or more screens of this group.
JMJD2C inh: human JMJD2C demethylase inhibition. 330,000 compounds, 0.069% hits. inhibition, % at 2.35 µM. GST-JMJD2C(1-420) H3K9me3 demethylation, DELFIA europium. AID 2099;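 active = more than half of a compound's replicate wells show inhibition beyond 50%, single wells judged on their own value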;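 also: signal counts dimethyl H3K9 product captured on neutravidin plate; 0% = median of DMSO wells and 100% = 0.3 times that DMSO median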
PG9 Ab binder: binds the HIV-1 gp120 antibody PG9; TR-FRET gp120-PG9 antibody binding; inhibition, % at 6.7 µM; AID 624416; 360,000 compounds, 0.43% hits; in the data active = inhibition above about 8.5%
PP5 primary: PP5 (human) phosphatase inhibition; 320,000 compounds, 0.18% hits; inhibition, % at 6.7 µM; P53041; purified PP5c, OMFP substrate fluorescence; AID 1987;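 active = inhibition above the campaign's mean inhibition across all tested compounds plus 3 SD, cut at about 9.5% in these data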;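 also: 0% = DMSO only and 100% = 100 µM cantharidin control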
KLK7 zymogen act: activates the human kallikrein-7 zymogen; P49862; purified proKLK7, EDANS-DABCYL substrate fluorescence; 100% is mature enzyme control, 0% vehicle; activation, % at 7 µM; 370,000 compounds, 0.9% hits;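 active = activation above the mean of all tested compounds plus 3 SD, computed per campaign excluding outliers beyond control limits, cut at about 13% in these data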
NR1D1 modulator: modulates human Rev-erb alpha binding to DNA; Rev-erbα–FITC-DNA binding, fluorescence polarization, 90 min; P20393; activity, % at 10 µM; AID 1259318; 370,000 compounds, 0.79% hits;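 active = activity above about 14%, limit read from the data; passing the limit was not always enough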;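 also: 0% = DMSO wells with 35 nM protein and 100% = DMSO wells with 750 nM protein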
Target sequence (P20393 whole entry, looked up): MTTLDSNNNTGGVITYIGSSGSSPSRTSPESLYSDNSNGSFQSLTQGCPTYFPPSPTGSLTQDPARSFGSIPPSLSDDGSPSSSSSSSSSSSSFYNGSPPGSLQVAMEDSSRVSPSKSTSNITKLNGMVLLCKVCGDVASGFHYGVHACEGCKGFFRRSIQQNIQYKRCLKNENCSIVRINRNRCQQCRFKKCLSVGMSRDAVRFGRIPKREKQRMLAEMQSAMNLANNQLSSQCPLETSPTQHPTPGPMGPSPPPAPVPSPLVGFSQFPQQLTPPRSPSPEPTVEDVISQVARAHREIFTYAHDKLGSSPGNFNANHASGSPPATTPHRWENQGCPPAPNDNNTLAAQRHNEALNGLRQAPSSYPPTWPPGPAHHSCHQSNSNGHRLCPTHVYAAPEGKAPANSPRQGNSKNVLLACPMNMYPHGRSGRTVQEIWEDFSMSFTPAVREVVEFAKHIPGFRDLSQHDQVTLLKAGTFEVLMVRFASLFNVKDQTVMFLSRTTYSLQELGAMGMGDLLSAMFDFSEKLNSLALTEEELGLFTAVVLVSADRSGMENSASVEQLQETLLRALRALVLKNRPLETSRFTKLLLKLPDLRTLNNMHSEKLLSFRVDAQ
PP1 inh: PP1-alpha (human) inhibition in PP5 counter-screen; P62136; purified PP1alpha, OMFP fluorescence; inhibition, % at 6.7 µM; 320,000 compounds, 0.9% hits;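 active = inhibition above the mean inhibition of all tested compounds plus 3 SD, computed separately for each screening campaign, cut at about 15% in these data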
Rev-erbA confirm: confirmation of modulators of human Rev-erb alpha DNA binding; shares compounds with NR1D1 modulator; Rev-erb alpha FITC-DNA binding, fluorescence polarization, 90 min; activation, % at 25 µM; 3,000 compounds, 61% hits;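 active = activation at or above a set limit, or at least 3 SD above the negative control mean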;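 also: 0% = 35 nM protein with DMSO and 100% = 750 nM protein high control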
RORg counter: affects RORgamma DNA binding in a Rev-erb alpha counter-screen; shares compounds with NR1D1 modulator; purified RORgamma protein-FITC-DNA binding, fluorescence polarization; IC50, µM; 910 compounds, 8% hits; AID 1259320;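 active = Compounds whose fitted half-maximal concentration for disrupting protein-DNA binding is below 10 micromolar; the record names Rev-erb in its text, so the target is in doubt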
Numbers without * were called inactive.

N=C1/C(=C/c2coc3ccccc3c2=O)C(=O)N=C2SC(c3ccco3)=NN12 was read as JMJD2C inh -16, PP5 primary -1 and PP1 inh 3.
Screening O=C(O)c1cc(-c2ccccc2)n(-c2ccccc2C(=O)O)n1 returned JMJD2C inh 3, PG9 Ab binder 1, PP5 primary -1, KLK7 zymogen act 1, NR1D1 modulator 11 and PP1 inh 1.
For C[C@H]1[C@@H](N)CC[C@@]23CCCN2C(=O)CCC[C@@H]13 the results were NR1D1 modulator 5.
For CCCCCc1ccc(OCCCC[n+]2cccc(C)c2)c(CCCCC)c1 the results were JMJD2C inh -16, PG9 Ab binder 0, PP5 primary 3, KLK7 zymogen act 0, NR1D1 modulator 21*, PP1 inh 14 and Rev-erbA confirm 28*.
For CCn1ncc(Br)c1C(=O)Nc1cc(C(=O)OC)ccc1C(=O)OC the results were JMJD2C inh 0, PG9 Ab binder 1, PP5 primary 0, KLK7 zymogen act 1, NR1D1 modulator 45*, PP1 inh -3 and Rev-erbA confirm 24*.
N#CCS(=O)(=O)c1cccc[n+]1[O-] was read as PG9 Ab binder -2, KLK7 zymogen act 0 and NR1D1 modulator -1.
`Cc1cc(N2CCCC2)ccc1/C=C1\NC(=S)N(C)C1=O` gave JMJD2C inh 1, PG9 Ab binder -13, PP5 primary 1, KLK7 zymogen act 0, NR1D1 modulator 30*, PP1 inh -1, Rev-erbA confirm 50* and RORg counter >40.
Screening COc1cc(C2C(C(=O)c3cccs3)=C(O)C(=O)N2c2cc(C)on2)ccc1O (centres undefined) returned JMJD2C inh -3, PG9 Ab binder 0, PP5 primary -1, KLK7 zymogen act -1, NR1D1 modulator -5 and PP1 inh -1.
Screening N[C@@H](CC(=O)N1CCn2c(nnc2C(F)(F)F)C1)Cc1cc(F)c(F)cc1F returned NR1D1 modulator -3.
c1cnc(SCC2CCCCC2)c(-c2nc3ccccc3[nH]2)c1 was read as KLK7 zymogen act 0, NR1D1 modulator 32*, Rev-erbA confirm 33* and RORg counter >40.
For Cc1cc2cc(CN(Cc3ccco3)C(=O)C3CCCCC3)c(=O)[nH]c2cc1C the results were JMJD2C inh 8, PG9 Ab binder 1, PP5 primary -2, KLK7 zymogen act 0, NR1D1 modulator 43*, PP1 inh -2 and Rev-erbA confirm 44*.
COc1ccc(CCn2c(-c3ccc(OC)cc3)nc3c(c(=O)c4ccccc4n3C)c2=O)cc1 was read as JMJD2C inh -1, PG9 Ab binder 1, PP5 primary -1, KLK7 zymogen act 0, NR1D1 modulator 50*, PP1 inh -2, Rev-erbA confirm 31* and RORg counter >40.
For CCn1c2ccccc2c2cc(NC(=O)CSc3nnc(-c4cccc(Cl)c4)o3)ccc21 the results were JMJD2C inh -5, PG9 Ab binder 2, PP5 primary 1, KLK7 zymogen act 0, NR1D1 modulator 32*, PP1 inh -2 and Rev-erbA confirm 11.
For N=C(SC1CC(=O)N(c2ccc(F)cc2)C1=O)N1N=C(c2ccccc2)CC1c1ccccc1 (centres undefined) the results were JMJD2C inh 20, PG9 Ab binder 0, PP5 primary 0, KLK7 zymogen act 0, NR1D1 modulator 19*, PP1 inh -3 and Rev-erbA confirm 0.
Screening O=C(OCC(=O)N1CCN(C(=O)c2ccco2)CC1)c1cc(-c2ccc(Cl)c(Cl)c2Cl)nc2ccccc12 returned JMJD2C inh 6, PG9 Ab binder 1, PP5 primary 5, KLK7 zymogen act -1, NR1D1 modulator -13 and PP1 inh 13.
For COC(=O)C1=C(C)N(C)C(=NCc2cccc(C(F)(F)F)c2)NC1c1ccc(C(F)(F)F)cc1 (centres undefined) the results were PG9 Ab binder 0, KLK7 zymogen act 0 and NR1D1 modulator -4.
